# Results filed as inconclusive are left out. Where a call stands in place of a potency, no number is given. Activity calls are given as the source filed them. Unless noted, calls come from the whole dose curve; as a rule, active = well fitted curve in the direction sought with a large enough effect; inconclusive = small, poorly fitted or top-dose-only effect, or another doubt; inactive = no such curve, though single readings can be large; an effect the other way counts as inactive or inconclusive.
# Tests used:
# [1] = qHTS Assay for Identification of Small Molecule Agonists for Hypoxia Response Element Signaling Pathway (AID 914; active = well fitted activation curve with a large enough effect in the signal ratio, with a control signal flat, not every such curve was filed as active; the % refers to the signal ratio; note: potency is the fitted concentration of half-maximal effect); settings: ME-180 (cervical carcinoma) HRE-bla reporter, beta-lactamase ratio, CoCl2, 17 h; activation: stronger effect = higher value
# Outline: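 HRE-bla ME-180 assay for agonist-like enhancement of an EC50 CoCl2 stimulus: 17 h at 37 degrees Celsius, CCF4 for 2.5 h, ratiometric 460/530 nm signal converted to %Activity and fitted to AC50.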
# [2] = qHTS Assay for Identifying Gametocytocidal Compounds (AID 743244); note: potency is the fitted concentration of half-maximal effect; settings: P. falciparum 3D7 stage III-V gametocytes, alamarBlue, 72 h
# Outline: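 Late gametocytes (III–V), P. falciparum 3D7; 72 h drug, then 24 h alamarBlue; resazurin reduction read by fluorescence.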
# [3] = Confirmatory qHTS for VERO E6 Cytotoxicity Assay: Counterscreen for SARS-CoV-2 CPE Assay (AID 1508605; calls by dose curve; note: nearly all actives have a fitted effect of over 60% in size)
# [4] = Confirmatory qHTS for activators (rescue) of SARS-CoV-2 Cytopathic Effect (CPE) (AID 1508606; calls by dose curve; note: potency is the fitted concentration of half-maximal effect; nearly all actives have a fitted effect of over 70% in size)
# [5] = biological target: Alpha-galactosidase (Coffea arabica) (UniProt Q42656); assay: Counterscreen for Glucocerebrosidase Inhibitors: qHTS Assay for Coffee Bean alpha-Galactosidase at pH 4.5 (AID 957)
# Chain of Alpha-galactosidase (Coffea arabica) (Q42656 whole entry, looked up): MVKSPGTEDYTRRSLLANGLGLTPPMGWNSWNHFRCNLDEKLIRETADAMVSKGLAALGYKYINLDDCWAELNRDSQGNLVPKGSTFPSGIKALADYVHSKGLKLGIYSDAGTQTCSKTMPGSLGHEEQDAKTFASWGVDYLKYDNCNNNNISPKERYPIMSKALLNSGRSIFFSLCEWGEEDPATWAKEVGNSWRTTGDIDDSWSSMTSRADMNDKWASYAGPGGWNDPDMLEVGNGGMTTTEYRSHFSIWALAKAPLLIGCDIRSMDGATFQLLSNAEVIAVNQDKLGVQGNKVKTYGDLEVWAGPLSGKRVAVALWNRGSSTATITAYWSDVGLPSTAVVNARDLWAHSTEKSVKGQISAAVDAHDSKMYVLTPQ
# Outline: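 Enzyme is added first (2 nM final), then compounds titrated from 0.7 nM to 77 uM, then 80 uM 4-methylumbelliferyl alpha-D-galactopyranoside; after 20 min at room temperature a pH 10 NaOH/glycine stop precedes fluorescence reading at 365/440 nm.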
# [6] = biological target: Alpha-galactosidase (Coffea arabica) (UniProt Q42656); assay: Counterscreen for Glucocerebrosidase Inhibitors: qHTS Assay for Coffee Bean alpha-Galactosidase at pH 5.9 (AID 998)
# Outline: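 In 50 mM citric acid pH 5.9 with 0.005% Tween-20, coffee bean enzyme hydrolyses 80 uM 4-MU alpha-D-galactopyranoside over 20 min at RT. Activity is normalized to controls; AC50 comes from Hill-modelled concentration-response data.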
# [7] = Inducers of the Endoplasmic Reticulum Stress Response (ERSR) in human glioma: Validation (AID 504836)
# Outline: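 Stably transfected U87-MG human glioma cells carrying a GRP78-based luminescent sensor were seeded at 1000 cells/well, pin-dosed with compounds and incubated 16 h. Luciferase reagent was then added, and end-point luminescence was read after 10 min at room temperature.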
# [8] = biological target: Peroxisome proliferator-activated receptor delta (Homo sapiens) (UniProt Q03181); assay: qHTS assay for small molecule agonists of peroxisome proliferator-activated receptor delta signaling (AID 588534; calls by dose curve)
# Chain of Peroxisome proliferator-activated receptor delta (Homo sapiens) (Q03181 whole entry, looked up): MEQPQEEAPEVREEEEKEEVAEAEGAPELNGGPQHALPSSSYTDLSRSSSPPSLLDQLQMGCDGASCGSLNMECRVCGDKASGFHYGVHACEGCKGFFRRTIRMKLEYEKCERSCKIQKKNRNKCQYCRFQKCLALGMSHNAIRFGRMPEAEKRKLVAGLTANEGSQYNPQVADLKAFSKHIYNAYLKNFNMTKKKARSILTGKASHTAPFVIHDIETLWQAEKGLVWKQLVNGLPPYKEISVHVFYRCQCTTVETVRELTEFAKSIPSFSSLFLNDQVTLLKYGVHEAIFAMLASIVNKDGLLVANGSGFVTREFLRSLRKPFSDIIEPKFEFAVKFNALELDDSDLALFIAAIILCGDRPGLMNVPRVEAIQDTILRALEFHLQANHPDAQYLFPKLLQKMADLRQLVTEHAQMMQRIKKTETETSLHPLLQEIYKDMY
# Outline: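 Agonist-mode qHTS; reporter cells, 5 hrs 37 C pre-incubation; compound titration, 18 hrs 37 C; CCF4 dye, 2 hrs RT; fluorescence read. EC50/efficacy via Hill fit.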
# [9] = NCATS anti-infectives library activity on the primary C. elegans qHTS viability assay (AID 1745855; calls by dose curve)
# Outline: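 GFP read-out by 488 nm laser cytometry at day 0, 3 and 7, gated on object perimeter, area and peak intensity, scored viability of PE254-GFP-FLuc worms exposed to compound in S medium with bacterial capsules at 21 °C.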
# [10] = biological target: Nuclear receptor subfamily 1 group I member 3 (Homo sapiens) (UniProt Q14994); assay: Primary qHTS for antagonist of constitutive androstane receptor (CAR) against the NCATS DSHEA and TCM libraries (AID 1794836)
# Chain of Nuclear receptor subfamily 1 group I member 3 (Homo sapiens) (Q14994 whole entry, looked up): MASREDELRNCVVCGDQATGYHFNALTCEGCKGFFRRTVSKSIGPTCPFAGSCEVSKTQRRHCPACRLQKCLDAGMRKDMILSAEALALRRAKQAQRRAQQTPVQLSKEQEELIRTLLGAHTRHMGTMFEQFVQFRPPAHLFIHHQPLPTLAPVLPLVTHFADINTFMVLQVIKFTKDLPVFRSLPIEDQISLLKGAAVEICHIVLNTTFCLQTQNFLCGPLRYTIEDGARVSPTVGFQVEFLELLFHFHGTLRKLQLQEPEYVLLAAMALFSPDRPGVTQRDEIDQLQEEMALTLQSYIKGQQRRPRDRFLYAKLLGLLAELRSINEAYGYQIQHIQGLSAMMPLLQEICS
# Outline: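 HepG2 cells stably carrying hCAR and a CYP2B6 luciferase reporter (2,500 cells/well) attached for 5 h, then received compounds with 48 uM CITCO for 24 h at 37C. ONE-Glo luminescence read antagonism; CellTiter-Fluor (405/540 nm) gave viability.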
# [11] = KB-8-5-11 P-gp reporter qHTS against the NCATS DSHEA and TCM libraries (AID 1919977)
# Outline: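 P-gp-overexpressing KB-8-5-11 cells were screened in colchicine-free medium at 500 cells/well, as a titration series. Cells were exposed for 72 h at 37C. Viability was read by CellTiter-Glo luminescence after 30 min at room temperature.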
# [12] = biological target: Cytochrome P450 3A4 (Homo sapiens) (UniProt P08684); assay: qHTS Assay for Inhibitors and Substrates of Cytochrome P450 3A4 (AID 884); note: nearly all actives have a fitted effect of over 50% in size
# Chain of Cytochrome P450 3A4 (Homo sapiens) (P08684 whole entry, looked up): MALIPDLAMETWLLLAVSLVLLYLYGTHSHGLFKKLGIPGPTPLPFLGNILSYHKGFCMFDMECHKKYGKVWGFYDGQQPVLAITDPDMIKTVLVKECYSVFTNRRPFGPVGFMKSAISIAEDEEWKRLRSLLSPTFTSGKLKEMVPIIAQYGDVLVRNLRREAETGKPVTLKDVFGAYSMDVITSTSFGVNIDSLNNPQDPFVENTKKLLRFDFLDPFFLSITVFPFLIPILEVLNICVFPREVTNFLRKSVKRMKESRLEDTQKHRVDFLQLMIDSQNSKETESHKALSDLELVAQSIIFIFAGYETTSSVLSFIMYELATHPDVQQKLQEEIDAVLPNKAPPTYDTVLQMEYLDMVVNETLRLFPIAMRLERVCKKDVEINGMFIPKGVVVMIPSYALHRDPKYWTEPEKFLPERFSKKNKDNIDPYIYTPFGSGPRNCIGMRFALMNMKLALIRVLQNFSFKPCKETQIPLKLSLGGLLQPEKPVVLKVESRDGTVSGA
# Outline: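 Luminescent readout of luciferin produced by CYP3A4 (20 nM) dealkylation of Luciferin-PPXE, 25 uM (its KM). NADPH-driven reaction ran 60 min at RT after 10 min compound preincubation; data scaled to 57 uM ketoconazole as 100% inhibition.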
# [13] = Confirmation and Secondary Assay for Modulators of Hemoglobin Beta Chain Splicing at IVS2 654 locus (AID 910);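 note: per-well total GFP intensity by laser scanning cytometry after 2-day treatment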
# Outline: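 HeLa cells stably carrying EGFP interrupted by mutant beta-globin IVS2-654 intron (CMV-driven) were treated with compound for 2 days at 37C; corrected splicing was scored as total peak GFP intensity per well (488 nm excitation, 500-520 nm emission).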
# [14] = Confirmation and Secondary Assay for Modulators of Hemoglobin Beta Chain Splicing at IVS2 705 locus (AID 930);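 note: HeLa cells stably expressing the EGFP-705 splicing reporter; GFP fluorescence per well restored by corrected splicing of the IVS2-705 intron in EGFP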
# Outline: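 HeLa IVS2-705 EGFP reporter cells, 500/well, compound 2 d at 37C; correct splicing yields fluorescent EGFP. Control: 500 nM antisense PNA. Read-out: total peak GFP intensity.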
# [15] = qHTS Assay for Lipid Storage Modulators (AID 1519; calls by dose curve); settings: Drosophila S3 cells, BODIPY lipid droplet/cell ratio, laser cytometry, cells loaded with oleic acid
# Outline: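 Cells seeded at 5,000 per well were treated with compounds over a concentration series and loaded with oleic acid (400 uM, as added). Lipid droplet fluorescence (488 nm excitation, 500-530 nm channel) was read by laser-scanning cytometry and normalized to 20 uM Triacsin C.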
# [16] = biological target: Ubiquitin carboxyl-terminal hydrolase 1 (Homo sapiens) (UniProt O94782); assay: Inhibitors of USP1/UAF1: Pilot qHTS (AID 504865);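 note: rhodamine fluorescence freed from ubiquitin-rhodamine substrate followed over time; top concentration of the series differs between compounds; nearly all actives have a fitted effect of over 35% in size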
# Chain of Ubiquitin carboxyl-terminal hydrolase 1 (Homo sapiens) (O94782 whole entry, looked up): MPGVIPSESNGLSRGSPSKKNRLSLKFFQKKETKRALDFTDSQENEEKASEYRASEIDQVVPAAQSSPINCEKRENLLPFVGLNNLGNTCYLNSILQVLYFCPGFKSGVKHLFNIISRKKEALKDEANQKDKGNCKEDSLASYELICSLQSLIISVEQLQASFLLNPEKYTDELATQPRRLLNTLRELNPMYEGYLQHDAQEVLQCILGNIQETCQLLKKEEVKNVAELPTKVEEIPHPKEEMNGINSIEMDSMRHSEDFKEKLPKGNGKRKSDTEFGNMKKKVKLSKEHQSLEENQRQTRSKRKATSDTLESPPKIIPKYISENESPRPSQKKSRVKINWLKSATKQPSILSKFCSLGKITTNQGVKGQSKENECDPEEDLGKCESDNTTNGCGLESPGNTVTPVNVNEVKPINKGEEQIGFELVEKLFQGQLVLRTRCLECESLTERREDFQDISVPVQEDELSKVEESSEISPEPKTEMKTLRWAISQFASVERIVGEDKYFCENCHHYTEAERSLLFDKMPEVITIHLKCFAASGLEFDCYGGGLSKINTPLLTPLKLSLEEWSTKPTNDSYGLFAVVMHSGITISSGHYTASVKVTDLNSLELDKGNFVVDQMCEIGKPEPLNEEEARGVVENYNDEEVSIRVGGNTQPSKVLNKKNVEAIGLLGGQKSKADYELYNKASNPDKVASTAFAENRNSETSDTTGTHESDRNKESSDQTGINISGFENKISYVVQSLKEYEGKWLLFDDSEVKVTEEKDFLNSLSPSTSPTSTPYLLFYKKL
# Outline: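 USP1/UAF1 complex at 1 nM preincubated 15 min at room temperature with compound, then Ub-Rho substrate added at 150 nM final. Fluorescence (480/540 nm) read kinetically in 50 mM HEPES pH 7.8, 0.5 mM EDTA, 1 mM TCEP, 0.1 mg/ml BSA, 0.01% Tween-20.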
# [17] = biological target: Phospholipid hydroperoxide glutathione peroxidase GPX4 (Homo sapiens) (UniProt P36969); assay: Primary qHTS Assay for Inhibitors of Recombinant Selenoprotein Glutathione Peroxidase 4 (GPX4) (AID 1845192); note: nearly all actives have a fitted effect of over 65% in size
# Chain of Phospholipid hydroperoxide glutathione peroxidase GPX4 (Homo sapiens) (P36969 whole entry, looked up): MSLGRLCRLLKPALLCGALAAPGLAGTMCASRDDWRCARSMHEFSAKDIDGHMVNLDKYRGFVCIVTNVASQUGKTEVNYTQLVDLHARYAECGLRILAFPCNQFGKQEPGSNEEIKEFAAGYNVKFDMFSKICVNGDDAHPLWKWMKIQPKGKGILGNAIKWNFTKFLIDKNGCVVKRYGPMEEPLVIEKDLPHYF
# Outline: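 qHTS, GR-coupled: GPX4 200 nM + cpd 30 min RT → GSH 1 mM, NADPH 0.5 mM, GR 100 nM → CHP 0.5 mM start; fluor 340/450 at t0 and t15 min; no-enzyme wells as control.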
compound,measurement,setting,value
CCN(CC)Cc1cc(Nc2ccnc3cc(Cl)ccc23)ccc1O,Potency,[1],5.01 µM (active)
same,Potency,[2],11.2 µM (active)
same,Potency,[3],inactive
same,Potency,[4],5.62 µM (active)
Cc1cc(N)c2ccccc2[n+]1CCCCCCCCCC[n+]1c(C)cc(N)c2ccccc21,outcome,[5],inactive
same,outcome,[6],inactive
same,outcome,[7],inactive
CC[C@H]1OC(=O)[C@H](C)[C@@H](O[C@H]2C[C@@](C)(OC)[C@@H](O)[C@H](C)O2)[C@H](C)[C@@H](O[C@@H]2O[C@H](C)C[C@H](N(C)C)[C@H]2O)[C@](C)(O)C[C@@H](C)CN(C)[C@H](C)[C@@H](O)[C@]1(C)O,outcome,[8],inactive
CN(C)CC/C=C1\c2ccccc2CSc2ccccc21,Potency,[3],inactive
CC(C)OC(=O)[C@H](C)N[P@](=O)(CO[C@H](C)Cn1cnc2c(N)ncnc21)Oc1ccccc1,Potency,[9],inactive
C=C1CC[C@H](O)CC1=C/C=C1\CCC[C@]2(C)[C@@H]([C@H](C)/C=C/[C@H](C)C(C)C)CC[C@@H]12,Potency,[10],inactive
C=C1CC[C@H](O)C/C1=C\C=C1/CCC[C@]2(C)[C@@H]([C@H](C)CCCC(C)C)CC[C@@H]12,Potency,[10],inactive
same,Potency,[11],inactive
CNC(C)C(O)c1ccccc1 (stereo unspecified),Potency,[12],inactive
same,Potency,[13],inactive
same,Potency,[14],inactive
same,"activity change, negative = inhibition",[15]; at 57.5 µM (top of the series),8.05% (inactive)
same,max response,[15]; measured here: cell count channel max response,10.2%
same,max response,[15]; measured here: lipid channel max response,21.8%
same,Potency,[16],inactive
same,Potency,[17],inactive

# Source: PubChem BioAssay (NCATS)
